The source of these data is PubChem BioAssay (NCI).

The panel holds about 83,000 compounds, 20% with a hit somewhere; the sample as a whole holds those more often.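 Activity criterion: percent growth below 10, measured after cells in 96-well plates were exposed to a single compound concentration for 48 hours.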 Unmarked numbers belong to inactive results. Active and inactive are the calls of the source.

For one assay, the system named is CCRF-CEM leukemia. Briefly: NCI-60 one-dose screen, 48 h (100 = growth as untreated, 0 = no growth, -100 = all killed). Conditions: 10 µM unless noted.
Consider `CCCCCCCSc1ncnc2[nH]ncc12`, for which the growth was 76%.
Regarding `O=C1NC(=O)/C(=C\c2ccco2)S1`, the growth is 95.9%.
Still for that read-out and setting: the result for `Cc1sc2nc3c4ccccc4c(NCCCN(C)C)nn3c(=O)c2c1C` reads -27.9% (active); that for `COc1ccc([N+](=O)[O-])c(S(=O)(=O)c2ccc(Cl)cc2)n1`, -11.5% (active); that for `COc1ccc(NC(=O)c2ccccc2-c2ccccc2)c(C(N)=O)c1`, 11.7%.
Still for that read-out and setting: the result for `COc1ccc(NC(=O)[C@@H]2C[C@H]2c2ccccc2)c(C(N)=O)c1` reads 94%; that for `COc1cc(-c2n[nH]nc2-c2ccccn2)cc(OC)c1OC`, 97.7%.
The same measure, in the same setting: the result for `O=C1C(=O)/C(=C/c2ccccc2)CCCCCC/C1=C/c1ccccc1` reads 4.29% (active).
Consider `O=C(Nc1ccc(Cl)cc1)Nc1nc2ccc(OC(F)(F)F)cc2o1`, for which the growth is 80.1%.
For `COc1ccc(N2CCN(CC(=O)N3CCN(c4nnc(-c5ccccc5)c(-c5ccccc5)n4)CC3)CC2)cc1`, the growth is 32.4%.
For the compound `CSc1nc(-c2ccc(O)cc2O)c2c(=O)[nH]c(Nc3ccc(S(=O)(=O)Nc4nc(C)cc(C)n4)cc3)nc2n1`, the growth was 103%.
The same measure, in the same setting: the result for `N[C@H](CS)C(=O)O` reads 90.8%; that for `COc1ccc(-c2nnc3c4[nH]cnc4ncn23)c(OC)c1`, 12.6%.
For the compound `C1CCC(C(CC2CCCCN2)C2CCCCC2)CC1` (centres undefined), the growth was 4.88% (active).
On to `CCOC(=O)c1sc(NC(=O)COc2cccc(/C=C3\Cc4ccc(Cl)cc4C3=O)c2)nc1C`, for which the growth was 114%.
On the same count and under the same terms, the same measure for `CC(=O)c1ccc(NS(=O)(=O)c2ccc([N+](=O)[O-])cc2)cc1`: 93.8%.
Consider `O=C(/C=C/c1c(-c2ccccc2)[nH]c2ccccc12)S(=O)(=O)c1ccccc1`, for which the growth is 30.2%.
The same measure, in the same setting: the result for `O=c1sc2ncnc3ncn1c32` reads 54.8%; that for `Cc1nn2c(/C=C3/C(=O)Nc4cc(Cl)ccc43)c(-c3ccccc3)nc2s1`, -14% (active); that for `Nc1nc2c(nnn2Cc2ccc(Cl)c(Cl)c2)c(=O)[nH]1`, 81.2%.

The test system of another assay is MOLT-4 leukemia. Described as above. Particulars: 10 µM unless noted.
As to `CC(C)CNc1nc(N=[N+]=[N-])nc(NCC(C)C)n1`, the growth is 34.4% [100 µM].
Still for that read-out and setting: the same measure for `CCCCCCCSc1ncnc2[nH]ncc12`: 75.4%; for `COC(=O)[C@H](Cc1cn(C)cn1)NC(=O)[C@H](Cc1ccccc1)NC(=O)Nc1cc(C(F)(F)F)cc(C(F)(F)F)c1`: -55% [100 µM] (active); for `CC[N+](CCCCCCCCCC[N+](CC)(c1ccccn1)c1ccccn1)(c1ccccn1)c1ccccn1`: -8.33% (active).
Same read-out and setting: the result for `CCCCCCC(CC#N)(CCC)CCCC` (centres undefined) reads 97.5%; that for `O=C1NC(=O)/C(=C\c2ccco2)S1`, 111%; that for `Cc1sc2nc3c4ccccc4c(NCCCN(C)C)nn3c(=O)c2c1C`, -44.9% (active).
Same read-out and setting: the same measure for `COc1ccc([N+](=O)[O-])c(S(=O)(=O)c2ccc(Cl)cc2)n1`: 2.58% (active); for `COc1ccc(NC(=O)c2ccccc2-c2ccccc2)c(C(N)=O)c1`: 20%; for `CCCCCc1c(C)[nH]c(/C=C2\N=C(c3ccc[nH]3)C=C2Oc2ccccc2)c1C`: -40.2% [100 µM] (active).
Regarding `COc1ccc(NC(=O)[C@@H]2C[C@H]2c2ccccc2)c(C(N)=O)c1`, the growth was 92.4%.
Same read-out and setting: the same measure for `COc1cc(-c2n[nH]nc2-c2ccccn2)cc(OC)c1OC`: 96.6%; for `COC(=O)[C@H](Cc1cnc[nH]1)NC(=O)[C@@H](NC(=O)Nc1cc(C(F)(F)F)cc(C(F)(F)F)c1)C(C)C`: -45.5% [100 µM] (active).
Same read-out and setting: the same measure for `O=C1C(=O)/C(=C/c2ccccc2)CCCCCC/C1=C/c1ccccc1`: 10.2%.
Still for that read-out and setting: the same measure for `O=C(Nc1ccc(Cl)cc1)Nc1nc2ccc(OC(F)(F)F)cc2o1`: 76.4%; for `COc1ccc(N2CCN(CC(=O)N3CCN(c4nnc(-c5ccccc5)c(-c5ccccc5)n4)CC3)CC2)cc1`: 1.56% (active).
With `CCCCCCCCCCCCCCCCNC(=O)Nc1ccc2ccccc2c1`, the growth was 105%.
On the same count and under the same terms, the result for `FCc1ncc(-c2ccc(C(F)(F)F)cc2)c(NC2CCCCCC2)n1` reads -20.3% [100 µM] (active).
Same read-out and setting: the same measure for `O=Cc1ncc(-c2ccc(C(F)(F)F)cc2)c(NC2CCCCCC2)n1`: -60% [100 µM] (active); for `COC(=O)[C@H](Cc1cn(C)cn1)NC(=O)[C@@H](NC(=O)Nc1cc(C(F)(F)F)cc(C(F)(F)F)c1)C(C)C`: -56.2% [100 µM] (active).
As to `CSc1nc(-c2ccc(O)cc2O)c2c(=O)[nH]c(Nc3ccc(S(=O)(=O)Nc4nc(C)cc(C)n4)cc3)nc2n1`, the growth was 104%.
Consider `CC(C)OP(=O)(OC(C)C)c1ncc(-c2ccc(C(F)(F)F)cc2)c(NC2CCCCCC2)n1`, for which the growth is -46.2% [33.3 µM] (active).
In the case of `NS(=O)(=O)c1ccc(-n2nc(-c3ccc(Br)cc3)ccc2=O)cc1`, the growth is 92.6% [100 µM].
Same read-out and setting: the result for `CC1CC=CCC1C1OCC(C)(C)CO1` (centres undefined) reads 102%.
Still for that read-out and setting: the result for `N[C@H](CS)C(=O)O` reads 104%; that for `CCCCCc1c(C)[nH]c(/C=C2\N=C(c3ccc[nH]3)C=C2Oc2ccc(Cl)cc2)c1C`, -23.6% [100 µM] (active); that for `[N-]=[N+]=NCc1ncc(-c2ccc(C(F)(F)F)cc2)c(NC2CCCCCC2)n1`, 54.7% [50 µM].
The same measure, in the same setting: the same measure for `COc1ccc(-c2nnc3c4[nH]cnc4ncn23)c(OC)c1`: 8.73% (active); for `CCOC(=O)c1sc(NC(=O)COc2cccc(/C=C3\Cc4ccc(Cl)cc4C3=O)c2)nc1C`: 105%; for `CCCCCCCC[Si](OCC)(OCC)OCC`: 95.7%.
For `CCOc1cc(CCNS(=O)(=O)c2ccc(C)cc2)c(C(C)=O)cc1OCC`, the growth is 9.64% [100 µM] (active).
On the same count and under the same terms, the same measure for `CC(=O)c1ccc(NS(=O)(=O)c2ccc([N+](=O)[O-])cc2)cc1`: 87.1%; for `COC(=O)[C@H](CCCCNC(=O)OCc1ccccc1)NC(=O)[C@@H](NC(=O)Nc1cc(C(F)(F)F)cc(C(F)(F)F)c1)C(C)C`: -7.72% [100 µM] (active); for `O=C(/C=C/c1c(-c2ccccc2)[nH]c2ccccc12)S(=O)(=O)c1ccccc1`: 20.4%.
For `CCOC(=O)C(C(=O)OCC)C1CCCCC1`, the growth is 102%.
In the case of `CNc1nc(NC2CCCC2)nc(Sc2ccc(OC)cc2)n1`, the growth was -5.92% [100 µM] (active).
Still for that read-out and setting: the result for `O=c1sc2ncnc3ncn1c32` reads 35.9%; that for `Cc1nn2c(/C=C3/C(=O)Nc4cc(Cl)ccc43)c(-c3ccccc3)nc2s1`, 13.1%; that for `Nc1nc2c(nnn2Cc2ccc(Cl)c(Cl)c2)c(=O)[nH]1`, 93.8%.
